# HTT-AS act: activates huntingtin-antisense promoter activity; HEK293 HTT-AS promoter firefly luciferase reporter, 24 h; response scale: percent change from vehicle, -100% = no light; 48,000 tested, 0.24% active; Potency, µM (titrated, usually from 57.5 µM), inactives show at the highest dose activity change, positive = activation, usual class: activators; further: potency means the concentration at half of the fitted maximal effect; nearly all actives have a fitted effect of over 55% in size
#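 Quantitative HTS used concentration series of up to 57.5 uM final on HEK293 luciferase reporter cells, 24 h at 37 degrees C. Readout was Dual-Glo firefly luminescence.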
# HTT promoter inh: inhibits huntingtin promoter activity; HEK293 HTT promoter firefly luciferase reporter, 24 h; Potency, µM (titrated, usually from 57.5 µM), inactives show top-dose activity change, negative = inhibition, most hits filed as inhibitors; 48,000 tested, 0.93% active; further: potency means the concentration at half of the fitted maximal effect; nearly all actives have a fitted effect of over 50% in size
#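 Luminescence was read after Dual-Glo reagent and a 10 min room-temperature incubation. Values were normalized to vehicle (0% activity) and zero RLU (-100% activity). Reporter HEK293 cells had been exposed to compounds (up to 57.5 uM final) for 24 h.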
# NTMT1 inh: blocks human N-terminal methyltransferase 1 activity; NTMT1 MTase-Glo SAH luminescence, purified enzyme; Potency, µM (series often up to 114 µM), without a hit: at the top dose activity change, negative = inhibition, actives largely listed as inhibitors; 59,000 tested, 2.5% active; AID 1645870;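 further: potency means the concentration at half of the fitted maximal effect; plate controls were DMSO vehicle for no effect and no enzyme for full effect; nearly all actives have a fitted effect of over 65% in size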
# Target sequence (Q9BV86 whole entry, looked up): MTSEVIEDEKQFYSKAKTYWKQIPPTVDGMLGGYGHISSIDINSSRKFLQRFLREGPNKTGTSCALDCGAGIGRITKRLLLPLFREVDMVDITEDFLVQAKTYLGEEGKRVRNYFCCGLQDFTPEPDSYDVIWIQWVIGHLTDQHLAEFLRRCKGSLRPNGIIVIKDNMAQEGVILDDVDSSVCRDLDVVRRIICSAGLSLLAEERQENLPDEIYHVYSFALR
# DYRK1A inh-1: inhibitors of human DYRK1A kinase. shares compounds with NTMT1 inh. recombinant DYRK1A, Kinase-Glo ATP depletion luminescence. Potency, µM (doses to about 76.9 µM), for inactives: at the top dose activity change, negative = inhibition, actives largely listed as inhibitors. 100 tested, 80% active
# CLK4 inh-1: CLK4 kinase inhibition, SAR round 2. Potency, µM (series often up to 76.9 µM), for inactives: at the top dose activity, negative = inhibition, hits mostly inhibitors. shares compounds with NTMT1 inh. AID 493204. recombinant Clk4, Kinase-Glo ATP luminescence, 4.5 h. 90 tested, 90% active
# CLK4 inh-2: CLK4 kinase inhibition, SAR round 2 | Potency, µM, most hits filed as inhibitors | shares compounds with NTMT1 inh | Reaction Biology kinase assay, 10 uM ATP | 65 tested, 100% active | AID 504421; calls by dose curve
# DYRK1A inh-2: DYRK1A kinase inhibition; shares compounds with NTMT1 inh; Reaction Biology kinase assay, 10 uM ATP; Potency, µM, usual class: inhibitors; 65 tested, 90% active; AID 504424;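 active means compounds that showed inhibition of Dyrk1a and received a fitted potency; inactive means compounds that showed no inhibition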
# CLK2 inh: CLK2 kinase inhibition. Reaction Biology kinase assay, 10 uM ATP. 65 tested, 90% active. shares compounds with NTMT1 inh. Potency, µM, hits mostly inhibitors;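 active means compound that inhibits Clk2 kinase in the dose series, with an IC50 potency reported; inactive means no inhibition seen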
# CLK3 inh: inhibitors of human CLK3 kinase; Potency, µM, usual class: inhibitors; recombinant CLK3 kinase assay, 10 uM ATP; 65 tested, 40% active; shares compounds with NTMT1 inh;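 active means compounds that inhibited Clk3 enough in the ten-dose series to give a half-maximal potency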
# Target sequence (P49761 whole entry, looked up): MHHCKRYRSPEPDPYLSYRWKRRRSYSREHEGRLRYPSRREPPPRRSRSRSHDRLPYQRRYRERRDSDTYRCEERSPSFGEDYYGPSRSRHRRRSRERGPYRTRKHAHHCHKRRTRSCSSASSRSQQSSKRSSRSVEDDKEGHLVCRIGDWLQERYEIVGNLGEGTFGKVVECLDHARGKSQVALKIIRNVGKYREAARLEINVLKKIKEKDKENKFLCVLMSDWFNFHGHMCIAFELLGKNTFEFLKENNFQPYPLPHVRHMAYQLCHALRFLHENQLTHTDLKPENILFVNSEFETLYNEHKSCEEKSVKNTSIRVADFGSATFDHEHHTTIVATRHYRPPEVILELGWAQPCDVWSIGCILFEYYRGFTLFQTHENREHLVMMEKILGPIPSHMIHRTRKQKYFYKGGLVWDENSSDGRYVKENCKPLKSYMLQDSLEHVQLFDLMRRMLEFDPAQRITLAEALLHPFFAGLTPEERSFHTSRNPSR
# DYRK1B RBC: blocks human DYRK1B kinase activity. shares compounds with NTMT1 inh. Recombinant Dyrk1b kinase assay, 10 uM ATP. Potency, µM, hits mostly inhibitors. 65 tested, 80% active. AID 504429;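 active means compounds whose dose response shows an inhibitor phenotype against the kinase Dyrk1b; inactive means compounds showing no inhibitor phenotype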
# CLK1 inh: blocks human CLK1 kinase activity; shares compounds with NTMT1 inh; recombinant Clk1 kinase assay, 10 uM ATP; Potency, µM, most hits filed as inhibitors; 65 tested, 90% active; AID 504430;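 active means compounds that block the splicing kinase Clk1 enough to give a fitted half-inhibition concentration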
# Numbers without * were called inactive; i = inactive; ? = inconclusive; / = no result shown; [ ] = remark or other dose. An excerpt weighted towards active compounds, which were near 2.4% of everything screened. Unless noted, the call rests on the fitted dose curve; in most records, active means well fitted curve in the direction sought with a large enough effect; inconclusive means small, poorly fitted or top-dose-only effect, or another doubt; inactive means no such curve, though single readings can be large; an effect the other way counts as inactive or inconclusive.
SMILES,HTT-AS act,HTT promoter inh,NTMT1 inh,others
C/C1=C\[C@H]2OC(=O)[C@@H](C)[C@@H]2CC/C(C(=O)O)=C/CC1,/,/,3%[57.5 µM],
O=C(O)[C@H]1CCCC[C@H]1C(=O)N1CCc2ccccc2[C@H]1CN1C(=O)c2ccccc2C1=O,/,/,8%[57.5 µM],
COc1ccc(CNC(=O)c2cnn(-c3ccc(F)cc3)c2-n2cccc2)cc1,-10%,-31%,-2%,
O=C(NCc1ccccc1)c1cc2sccc2n1Cc1ccc(Cl)cc1,-13%,-7%,1%,
NC(=O)c1ccc(OCC2NC(=O)C3CCCN3C2=O)cc1 (stereo not given),/,/,-8%[57.5 µM],
COC(=O)C1=CO[C@@H](O[C@@H]2O[C@H](COC(=O)/C=C/c3cc(OC)c(O)c(OC)c3)[C@@H](O)[C@H](O)[C@H]2O)[C@@H]2C(CO)=CC[C@H]12,/,/,11%[12.6 µM],
c1csc(CNc2ncnc3ccc(-c4ccoc4)cc23)c1,/,/,?,DYRK1A inh-1=1.5µM*
O=S(=O)(Nc1ccc(OC(F)(F)F)cc1)c1ccc(N2CCCCS2(=O)=O)cc1,-19%,?,-11%,
O=C(NCCc1ccccc1)c1nn(-c2ccccc2F)nc1CO,-25%,-29%,-2%,
CCCNc1ncnc2ccc(-c3ccc4c(c3)OCO4)cc12,/,/,/,CLK4 inh-1=0.041µM*
C=C1CCC[C@]2(C)C=C3OC(=O)C(C)=C3C[C@@H]12,/,/,3%,
c1nc(NCc2ccoc2)c2cc(-c3ccc4c(c3)OCO4)ccc2n1,/,/,?,DYRK1A inh-1=0.092µM*;CLK4 inh-2=0.038*;DYRK1A inh-2=0.13µM*;CLK2 inh=0.88µM*;CLK3 inh=4.7µM*;DYRK1B RBC=0.94µM*;CLK1 inh=0.11µM*
COC(=O)c1ccc(NS(=O)(=O)c2ccc(-n3cccn3)cc2)cc1,-18%,-17%,17%,
CC(=O)O[C@H]1CC(C)(C)CC2[C@]13CO[C@@]21CCC2[C@@]4(C)CC[C@H](O[C@@H]5OC[C@H](O[C@@H]6O[C@H](CO)[C@@H](O)[C@H](O)[C@H]6O[C@@H]6OC[C@@H](O[C@@H]7O[C@H](CO)[C@@H](O)[C@H](O)[C@H]7O)[C@H](O)[C@H]6O)[C@H](O)[C@H]5O[C@@H]5O[C@H](CO)[C@@H](O)[C@H](O)[C@H]5O)[C@@](C)(CO)C4CC[C@@]2(C)[C@]1(C)C[C@H]3O (stereo not given in full),/,/,8%[6.45 µM],
Cn1cnc(CCNc2ncnc3ccc(-c4ccc5c(c4)OCO5)cc23)c1,/,/,12%,DYRK1A inh-1=1.5µM*
Cc1ccc(NC(=O)N(Cc2cn(C)c3ccccc23)C2CCCCC2)cc1C,?,37%,-8%,
CC1(C)CC(C(=O)Nc2ccc([S+](=O)([O-])Nc3nccs3)cc2)C1,/,/,4%[57.5 µM],
COc1ccc(CNC(=O)c2cc(-c3cncc(Cl)c3)cnc2-c2ccccn2)nc1OC,/,/,6%,
Cc1ccccc1Nc1c(-c2c(F)cccc2Cl)nc2ccc(Br)cn12,-3%,-23%,7%,
CCc1nnc2c(Nc3ccccc3Br)nc3ccccc3n12,-4%,-1%,7%,
Cc1ccc(CNc2ncnc3ccc(-c4ccc5c(c4)OCO5)cc23)s1,/,/,0%[57.5 µM],DYRK1A inh-1=0.52µM*;CLK4 inh-2=0.12*;DYRK1A inh-2=1.2µM*;CLK2 inh=15µM*;CLK3 inh=i;DYRK1B RBC=15µM*;CLK1 inh=0.89µM*
Cc1ccsc1CNc1ncnc2ccc(-c3ccc4c(c3)OCO4)cc12,/,/,-12%,DYRK1A inh-1=0.082µM*;CLK4 inh-2=0.035*;DYRK1A inh-2=0.035µM*;CLK2 inh=2.2µM*;CLK3 inh=6.6µM*;DYRK1B RBC=0.51µM*;CLK1 inh=0.069µM*
COc1ccc(C(=O)Nc2ccc(N3CCOCC3)c(C(F)(F)F)c2)cc1OC,-37%,-39%,-30%,
CCNC(=O)c1ccc(-c2ccc3ncnc(NCc4nccs4)c3c2)o1,/,/,?,CLK4 inh-1=0.52µM*;CLK4 inh-2=0.88*;DYRK1A inh-2=5.1µM*;CLK2 inh=19µM*;CLK3 inh=i;DYRK1B RBC=5µM*;CLK1 inh=7µM*
c1c[nH]c(CNc2ncnc3ccc(-c4ccc5c(c4)OCO5)cc23)n1,/,/,-12%,DYRK1A inh-1=0.37µM*;CLK4 inh-2=0.034*;DYRK1A inh-2=0.15µM*;CLK2 inh=3.6µM*;CLK3 inh=15µM*;DYRK1B RBC=1.1µM*;CLK1 inh=0.19µM*
SMILES,HTT-AS act,HTT promoter inh,NTMT1 inh,others
c1nc(NCC2CCOC2)c2cc(-c3ccc4c(c3)OCO4)ccc2n1 (stereo not given),/,/,25µM*,DYRK1A inh-1=0.092µM*
COc1ccc(-c2cnc(N3CCC(C(N)=O)CC3)s2)cc1OC,/,/,4%,
NC(=O)c1cc(S(=O)(=O)N2CCN(c3ccc(F)cc3)CC2)cs1,-10%,?,-8%,
Cc1ccc(CNc2ncnc3ccc(-c4ccc(C(=O)O)o4)cc23)o1,/,/,/,CLK4 inh-1=0.073µM*;CLK4 inh-2=0.1*;DYRK1A inh-2=17µM*;CLK2 inh=1.4µM*;CLK3 inh=i;DYRK1B RBC=4.9µM*;CLK1 inh=1.6µM*
C[C@H]1CC(=O)Nc2cccc(-c3cnn(C(C)(C)C)c3)c2N1,/,/,-8%[57.5 µM],
C[C@H]1CNCCCN1S(=O)(=O)c1cccc2cncc(F)c12,/,/,1%[57.5 µM],
CC(C)=CCCC(C)=CCCC(C)=CCSc1ccccc1C(=O)O,-30%,?,?,
CO[C@H]1c2cc(C(C)C)c(O)c(O)c2[C@@]23CCCC(C)(C)C2[C@@H]1OC3=O (stereo not given in full),/,/,-7%[29.8 µM],
CC(=O)OC1C(=O)C2(C)C(O)CC3OCC3(OC(C)=O)C2C(OC(=O)c2ccccc2)C2(O)CC(OC(=O)C(O)C(NC(=O)c3ccccc3)c3ccccc3)C(C)=C1C2(C)C (stereo not given),/,/,2%[57.5 µM],
O=c1c2oc3ccccc3c2n(Cc2cccc(Cl)c2)c(=O)n1Cc1ccco1,-42%,?,8%,
C=C1CCC2C(C(C)(C)O)CCC2(C)CC(O)C(=C)CCC1O (stereo not given),/,/,9%[29.8 µM],
Cc1nc(CCNc2ncnc3ccc(-c4ccc5c(c4)OCO5)cc23)cs1,/,/,-21%,CLK4 inh-1=0.065µM*
Fc1cnc(-c2ccccc2C(F)F)nc1NCC1CCN(c2cnccn2)C1 (stereo not given),/,/,-1%,
Cc1noc(C)c1-c1ccc2ncnc(NCc3ccc(F)cc3)c2c1,/,/,11%,
CCOc1ccc(NCc2cccn2-c2nnc(N3CCC(C(=O)NCc4cccc(OC)c4)CC3)s2)cc1,-46%,?,-2%,
C=C1C(=O)OC2CC(C)=C(C(C)CCCO)C(O)C12 (stereo not given),/,/,10%[57.5 µM],
Cc1csc(CNc2ncnc3ccc(-c4ccc(C(=O)O)o4)cc23)n1,/,/,-2%[57.5 µM],CLK4 inh-1=0.37µM*;CLK4 inh-2=1*;DYRK1A inh-2=46µM*;CLK2 inh=9.5µM*;CLK3 inh=i;DYRK1B RBC=13µM*;CLK1 inh=16µM*
CCc1ccc(NC(=O)CSc2nc(-c3ccccc3)c(C#N)c(=O)[nH]2)cc1,-3%,-6%,-1%,
